Experimental data reported in ChEMBL document CHEMBL2218924, “A broad activity screen in support of a chemogenomic map for kinase signalling research and drug discovery” (Biochem J, 2013).

Columns and labels:
[1] = biological target: Serine/threonine-protein kinase 33 (Homo sapiens) (UniProt Q9BYT3); details: at 1 µM
[2] = biological target: Serine/threonine-protein kinase 33 (Homo sapiens) (UniProt Q9BYT3); details: at 10 µM
[3] = biological target: Serine/threonine-protein kinase PLK2 (Homo sapiens) (UniProt Q9NYY3); details: at 1 µM
Chain of Serine/threonine-protein kinase PLK2 (Homo sapiens) (Q9NYY3 whole entry, looked up): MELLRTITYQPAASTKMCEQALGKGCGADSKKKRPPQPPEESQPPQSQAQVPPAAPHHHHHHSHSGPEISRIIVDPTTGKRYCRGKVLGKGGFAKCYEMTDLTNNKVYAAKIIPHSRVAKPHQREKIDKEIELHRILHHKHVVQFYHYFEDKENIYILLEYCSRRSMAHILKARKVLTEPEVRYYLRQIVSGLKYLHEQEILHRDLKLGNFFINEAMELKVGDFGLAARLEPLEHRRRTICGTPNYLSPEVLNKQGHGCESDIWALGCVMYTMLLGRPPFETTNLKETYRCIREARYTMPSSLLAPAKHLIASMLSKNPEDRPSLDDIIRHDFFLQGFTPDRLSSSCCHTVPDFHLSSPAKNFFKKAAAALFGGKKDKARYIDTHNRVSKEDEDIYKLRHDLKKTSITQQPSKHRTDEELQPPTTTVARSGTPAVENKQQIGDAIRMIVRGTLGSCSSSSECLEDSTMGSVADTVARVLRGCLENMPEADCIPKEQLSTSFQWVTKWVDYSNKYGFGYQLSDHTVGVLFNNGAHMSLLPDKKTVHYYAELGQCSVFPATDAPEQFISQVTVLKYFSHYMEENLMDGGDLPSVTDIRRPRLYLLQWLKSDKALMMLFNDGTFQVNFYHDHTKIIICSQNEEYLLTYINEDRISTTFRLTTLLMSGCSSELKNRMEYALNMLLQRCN

[4] = biological target: Serine/threonine-protein kinase PLK2 (Homo sapiens) (UniProt Q9NYY3); details: at 10 µM
[5] = biological target: Tyrosine-protein kinase SYK (Homo sapiens) (UniProt P43405); details: at 1 µM
[6] = biological target: Tyrosine-protein kinase SYK (Homo sapiens) (UniProt P43405); details: at 10 µM
[7] = biological target: T1, Serine/threonine-protein kinase TBK1 (Homo sapiens) (UniProt Q9UHD2); details: at 1 µM
T1 sequence (whole entry): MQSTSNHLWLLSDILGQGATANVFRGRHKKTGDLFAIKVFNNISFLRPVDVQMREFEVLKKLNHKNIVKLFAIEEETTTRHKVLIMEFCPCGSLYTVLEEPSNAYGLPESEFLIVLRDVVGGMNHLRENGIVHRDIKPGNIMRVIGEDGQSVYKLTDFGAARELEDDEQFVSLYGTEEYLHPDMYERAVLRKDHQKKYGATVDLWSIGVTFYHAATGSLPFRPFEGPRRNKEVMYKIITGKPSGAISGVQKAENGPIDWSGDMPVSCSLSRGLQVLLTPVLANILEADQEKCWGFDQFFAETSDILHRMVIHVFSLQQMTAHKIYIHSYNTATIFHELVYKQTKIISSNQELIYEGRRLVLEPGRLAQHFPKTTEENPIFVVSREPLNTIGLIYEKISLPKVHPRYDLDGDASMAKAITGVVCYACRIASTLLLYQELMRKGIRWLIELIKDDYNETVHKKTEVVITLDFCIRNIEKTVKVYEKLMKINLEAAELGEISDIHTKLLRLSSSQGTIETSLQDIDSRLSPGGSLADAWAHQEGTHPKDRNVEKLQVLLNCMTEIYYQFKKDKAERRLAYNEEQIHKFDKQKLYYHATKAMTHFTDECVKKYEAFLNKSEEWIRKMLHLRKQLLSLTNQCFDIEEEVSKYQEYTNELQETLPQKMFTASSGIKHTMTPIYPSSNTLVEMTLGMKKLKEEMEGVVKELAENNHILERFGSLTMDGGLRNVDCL

[8] = biological target: Insulin-like growth factor 1 receptor (Homo sapiens) (UniProt P08069); details: at 1 µM
Chain of Insulin-like growth factor 1 receptor (Homo sapiens) (P08069 31-736 limits assumed): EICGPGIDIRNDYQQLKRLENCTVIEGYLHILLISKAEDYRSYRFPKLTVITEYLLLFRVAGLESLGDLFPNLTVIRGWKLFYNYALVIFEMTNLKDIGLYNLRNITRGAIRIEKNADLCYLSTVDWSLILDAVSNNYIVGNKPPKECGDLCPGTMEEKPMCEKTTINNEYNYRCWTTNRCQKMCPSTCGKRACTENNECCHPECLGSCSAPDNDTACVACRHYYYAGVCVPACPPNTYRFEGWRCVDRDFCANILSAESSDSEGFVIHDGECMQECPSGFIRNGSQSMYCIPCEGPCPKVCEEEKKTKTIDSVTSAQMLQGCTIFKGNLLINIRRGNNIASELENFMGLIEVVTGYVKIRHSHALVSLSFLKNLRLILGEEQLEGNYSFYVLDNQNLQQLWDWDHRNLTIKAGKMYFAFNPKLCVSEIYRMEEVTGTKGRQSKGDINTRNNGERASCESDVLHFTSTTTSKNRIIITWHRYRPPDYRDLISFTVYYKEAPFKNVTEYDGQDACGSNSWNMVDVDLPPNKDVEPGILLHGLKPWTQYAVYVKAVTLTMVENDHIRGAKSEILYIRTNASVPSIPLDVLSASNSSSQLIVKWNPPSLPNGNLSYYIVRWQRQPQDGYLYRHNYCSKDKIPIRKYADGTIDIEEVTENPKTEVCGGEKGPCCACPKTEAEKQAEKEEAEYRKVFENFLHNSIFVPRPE
Chain of Insulin-like growth factor 1 receptor (Homo sapiens) (P08069 741-1367 limits assumed): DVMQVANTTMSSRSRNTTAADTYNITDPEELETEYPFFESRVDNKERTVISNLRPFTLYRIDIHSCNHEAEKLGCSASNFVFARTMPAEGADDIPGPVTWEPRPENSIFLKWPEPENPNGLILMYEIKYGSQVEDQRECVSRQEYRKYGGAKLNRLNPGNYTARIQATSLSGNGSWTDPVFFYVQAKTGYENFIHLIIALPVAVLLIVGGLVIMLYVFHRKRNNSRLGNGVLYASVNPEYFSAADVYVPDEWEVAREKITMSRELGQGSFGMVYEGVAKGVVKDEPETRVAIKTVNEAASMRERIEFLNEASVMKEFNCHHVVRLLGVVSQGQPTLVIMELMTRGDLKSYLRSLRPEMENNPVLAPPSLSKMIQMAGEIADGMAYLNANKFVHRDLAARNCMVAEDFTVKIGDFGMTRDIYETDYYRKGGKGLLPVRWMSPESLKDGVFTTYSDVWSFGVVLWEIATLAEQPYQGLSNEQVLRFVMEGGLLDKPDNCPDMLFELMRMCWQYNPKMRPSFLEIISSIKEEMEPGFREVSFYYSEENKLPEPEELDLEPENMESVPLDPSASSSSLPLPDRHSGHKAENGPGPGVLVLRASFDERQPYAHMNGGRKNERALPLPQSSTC

[9] = biological target: Insulin-like growth factor 1 receptor (Homo sapiens) (UniProt P08069); details: at 10 µM
[10] = biological target: T2, Mitogen-activated protein kinase kinase kinase 7 (Homo sapiens) (UniProt O43318); details: at 1 µM
T2 sequence (whole entry): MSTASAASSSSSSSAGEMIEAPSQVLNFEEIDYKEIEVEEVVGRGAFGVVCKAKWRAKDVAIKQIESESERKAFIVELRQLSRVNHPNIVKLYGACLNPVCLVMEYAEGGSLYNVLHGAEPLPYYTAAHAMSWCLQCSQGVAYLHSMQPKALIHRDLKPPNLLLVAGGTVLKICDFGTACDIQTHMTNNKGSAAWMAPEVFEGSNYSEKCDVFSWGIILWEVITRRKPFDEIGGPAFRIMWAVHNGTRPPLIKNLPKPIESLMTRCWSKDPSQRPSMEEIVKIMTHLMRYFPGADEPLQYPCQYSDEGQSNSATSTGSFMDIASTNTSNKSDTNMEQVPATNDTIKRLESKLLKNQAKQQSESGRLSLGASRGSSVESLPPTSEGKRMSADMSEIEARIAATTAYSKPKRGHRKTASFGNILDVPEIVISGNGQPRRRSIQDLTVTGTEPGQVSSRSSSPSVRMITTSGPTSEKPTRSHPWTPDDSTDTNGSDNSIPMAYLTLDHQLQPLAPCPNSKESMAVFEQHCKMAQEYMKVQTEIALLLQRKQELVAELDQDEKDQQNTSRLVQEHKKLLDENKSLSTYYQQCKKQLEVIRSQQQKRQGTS

[11] = biological target: T2, Mitogen-activated protein kinase kinase kinase 7 (Homo sapiens); details: at 10 µM
[12] = biological target: T3, Serine/threonine-protein kinase TAO1 (Homo sapiens) (UniProt Q7L7X3); details: at 1 µM
T3 sequence (whole entry): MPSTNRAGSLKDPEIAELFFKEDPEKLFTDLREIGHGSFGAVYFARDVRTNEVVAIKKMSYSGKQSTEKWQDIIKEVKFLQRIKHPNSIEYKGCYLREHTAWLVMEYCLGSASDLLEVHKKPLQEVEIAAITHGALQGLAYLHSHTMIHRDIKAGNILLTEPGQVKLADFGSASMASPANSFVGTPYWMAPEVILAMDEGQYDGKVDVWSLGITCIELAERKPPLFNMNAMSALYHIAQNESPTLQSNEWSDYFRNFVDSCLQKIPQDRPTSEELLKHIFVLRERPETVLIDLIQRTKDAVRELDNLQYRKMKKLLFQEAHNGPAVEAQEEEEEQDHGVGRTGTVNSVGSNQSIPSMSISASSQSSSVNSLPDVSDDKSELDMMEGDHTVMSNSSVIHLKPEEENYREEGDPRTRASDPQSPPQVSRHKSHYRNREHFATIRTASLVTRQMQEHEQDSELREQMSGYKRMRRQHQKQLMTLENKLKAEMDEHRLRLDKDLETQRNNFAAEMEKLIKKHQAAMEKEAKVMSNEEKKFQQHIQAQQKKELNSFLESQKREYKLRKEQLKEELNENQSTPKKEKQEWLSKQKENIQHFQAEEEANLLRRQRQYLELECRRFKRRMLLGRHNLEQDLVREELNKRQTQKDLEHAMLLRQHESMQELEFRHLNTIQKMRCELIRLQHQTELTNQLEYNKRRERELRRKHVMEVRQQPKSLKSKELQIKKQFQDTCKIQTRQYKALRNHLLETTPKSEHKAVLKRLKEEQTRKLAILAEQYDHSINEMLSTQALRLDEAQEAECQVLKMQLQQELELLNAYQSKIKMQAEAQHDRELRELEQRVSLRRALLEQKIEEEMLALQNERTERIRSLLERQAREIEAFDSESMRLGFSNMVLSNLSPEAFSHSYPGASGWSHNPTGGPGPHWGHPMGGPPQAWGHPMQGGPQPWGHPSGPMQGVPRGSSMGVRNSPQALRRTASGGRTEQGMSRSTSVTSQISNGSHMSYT

[13] = biological target: T3, Serine/threonine-protein kinase TAO1 (Homo sapiens); details: at 10 µM
[14] = biological target: T4, Serine/threonine-protein kinase TAO2 (Homo sapiens) (UniProt Q9UL54); details: at 1 µM
T4 sequence (whole entry): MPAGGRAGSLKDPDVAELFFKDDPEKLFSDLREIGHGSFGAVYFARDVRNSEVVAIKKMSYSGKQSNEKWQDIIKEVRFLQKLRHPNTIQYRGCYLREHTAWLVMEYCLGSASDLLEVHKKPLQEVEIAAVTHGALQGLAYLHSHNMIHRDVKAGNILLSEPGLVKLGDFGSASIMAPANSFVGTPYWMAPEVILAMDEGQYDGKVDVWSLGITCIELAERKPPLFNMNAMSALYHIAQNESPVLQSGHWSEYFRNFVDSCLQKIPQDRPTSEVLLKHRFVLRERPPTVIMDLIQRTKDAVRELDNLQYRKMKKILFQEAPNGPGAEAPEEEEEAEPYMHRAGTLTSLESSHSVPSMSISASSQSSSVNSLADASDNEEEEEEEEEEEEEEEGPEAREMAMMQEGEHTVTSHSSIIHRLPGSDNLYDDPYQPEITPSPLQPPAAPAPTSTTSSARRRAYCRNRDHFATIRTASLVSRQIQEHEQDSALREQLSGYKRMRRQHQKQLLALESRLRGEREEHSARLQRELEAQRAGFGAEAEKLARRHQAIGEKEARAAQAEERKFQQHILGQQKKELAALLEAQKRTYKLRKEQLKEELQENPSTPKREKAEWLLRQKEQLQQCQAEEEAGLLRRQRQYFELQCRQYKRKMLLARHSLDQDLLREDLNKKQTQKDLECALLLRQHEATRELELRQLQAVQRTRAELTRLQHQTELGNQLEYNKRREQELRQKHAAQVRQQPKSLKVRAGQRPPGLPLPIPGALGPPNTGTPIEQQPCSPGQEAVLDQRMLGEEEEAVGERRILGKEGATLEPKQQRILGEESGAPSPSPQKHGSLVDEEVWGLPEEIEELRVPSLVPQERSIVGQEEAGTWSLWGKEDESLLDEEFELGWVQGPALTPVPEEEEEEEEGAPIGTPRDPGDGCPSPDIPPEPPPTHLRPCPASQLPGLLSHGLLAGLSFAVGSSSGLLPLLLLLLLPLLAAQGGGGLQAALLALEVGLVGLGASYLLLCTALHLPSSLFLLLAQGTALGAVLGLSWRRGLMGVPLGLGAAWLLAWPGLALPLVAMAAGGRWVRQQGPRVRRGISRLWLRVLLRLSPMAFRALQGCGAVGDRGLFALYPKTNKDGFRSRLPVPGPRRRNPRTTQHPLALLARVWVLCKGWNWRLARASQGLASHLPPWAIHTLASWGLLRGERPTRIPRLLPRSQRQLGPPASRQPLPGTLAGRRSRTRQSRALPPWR

[15] = biological target: T4, Serine/threonine-protein kinase TAO2 (Homo sapiens); details: at 10 µM
[16] = biological target: T5, Serine/threonine-protein kinase TAO3 (Homo sapiens) (UniProt Q9H2K8); details: at 1 µM
T5 sequence (whole entry): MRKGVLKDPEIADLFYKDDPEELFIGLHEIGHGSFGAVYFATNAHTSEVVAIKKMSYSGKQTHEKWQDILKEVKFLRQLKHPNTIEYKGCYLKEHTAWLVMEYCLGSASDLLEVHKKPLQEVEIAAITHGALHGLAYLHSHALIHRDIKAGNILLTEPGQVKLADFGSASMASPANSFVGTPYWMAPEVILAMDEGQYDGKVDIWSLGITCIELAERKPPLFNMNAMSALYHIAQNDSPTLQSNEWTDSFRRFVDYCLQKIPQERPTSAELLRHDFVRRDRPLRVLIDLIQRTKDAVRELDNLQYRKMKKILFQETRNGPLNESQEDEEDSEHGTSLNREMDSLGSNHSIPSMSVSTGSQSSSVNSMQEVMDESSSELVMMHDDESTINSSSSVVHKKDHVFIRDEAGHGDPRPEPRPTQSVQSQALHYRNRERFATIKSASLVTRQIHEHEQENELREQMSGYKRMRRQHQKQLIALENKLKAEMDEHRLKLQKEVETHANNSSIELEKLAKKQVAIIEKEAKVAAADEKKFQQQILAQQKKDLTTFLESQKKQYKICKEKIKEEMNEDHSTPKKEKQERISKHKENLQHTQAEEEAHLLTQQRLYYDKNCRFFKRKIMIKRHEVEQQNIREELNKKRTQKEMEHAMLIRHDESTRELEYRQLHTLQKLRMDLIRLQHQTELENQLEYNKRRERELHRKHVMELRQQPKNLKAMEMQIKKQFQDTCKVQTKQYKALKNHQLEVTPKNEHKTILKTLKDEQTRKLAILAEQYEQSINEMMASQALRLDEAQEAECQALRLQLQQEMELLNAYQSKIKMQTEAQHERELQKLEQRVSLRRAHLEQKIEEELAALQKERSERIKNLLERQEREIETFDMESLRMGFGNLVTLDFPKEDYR

[17] = biological target: T5, Serine/threonine-protein kinase TAO3 (Homo sapiens); details: at 10 µM
[18] = biological target: T1, Serine/threonine-protein kinase TBK1 (Homo sapiens); details: at 10 µM
[19] = biological target: T6, TGF-beta receptor type-1 (Homo sapiens) (UniProt P36897); details: at 1 µM
T6 sequence (whole entry): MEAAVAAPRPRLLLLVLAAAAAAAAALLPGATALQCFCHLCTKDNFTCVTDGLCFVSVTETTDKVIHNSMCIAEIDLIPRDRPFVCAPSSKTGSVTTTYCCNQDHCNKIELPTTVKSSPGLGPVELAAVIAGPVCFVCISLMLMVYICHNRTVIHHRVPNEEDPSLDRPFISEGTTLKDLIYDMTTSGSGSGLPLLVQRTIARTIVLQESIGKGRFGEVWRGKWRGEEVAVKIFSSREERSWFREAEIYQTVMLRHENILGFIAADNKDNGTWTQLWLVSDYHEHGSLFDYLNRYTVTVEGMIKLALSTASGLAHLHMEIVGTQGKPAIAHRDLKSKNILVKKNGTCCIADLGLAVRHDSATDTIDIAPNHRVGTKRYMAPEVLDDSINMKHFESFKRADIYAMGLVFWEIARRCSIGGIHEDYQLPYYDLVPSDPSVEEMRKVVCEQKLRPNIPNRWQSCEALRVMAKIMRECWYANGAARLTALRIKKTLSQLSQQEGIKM

[20] = biological target: T6, TGF-beta receptor type-1 (Homo sapiens); details: at 10 µM

Chain of Serine/threonine-protein kinase 33 (Homo sapiens) (Q9BYT3 whole entry, looked up): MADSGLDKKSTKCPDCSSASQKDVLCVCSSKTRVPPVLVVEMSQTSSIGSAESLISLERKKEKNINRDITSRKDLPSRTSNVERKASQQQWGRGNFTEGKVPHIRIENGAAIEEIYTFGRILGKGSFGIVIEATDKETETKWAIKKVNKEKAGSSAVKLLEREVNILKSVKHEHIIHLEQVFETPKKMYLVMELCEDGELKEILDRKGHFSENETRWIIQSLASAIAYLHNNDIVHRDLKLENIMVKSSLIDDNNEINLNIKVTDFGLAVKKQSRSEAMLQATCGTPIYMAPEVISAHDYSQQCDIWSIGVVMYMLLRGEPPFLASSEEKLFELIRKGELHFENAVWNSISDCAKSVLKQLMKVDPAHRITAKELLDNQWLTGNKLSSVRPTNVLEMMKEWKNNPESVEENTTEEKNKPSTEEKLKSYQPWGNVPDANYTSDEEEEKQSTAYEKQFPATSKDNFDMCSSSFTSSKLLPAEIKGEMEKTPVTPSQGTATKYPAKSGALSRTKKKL

SMILES	residual activity [1] [%]	residual activity [2] [%]	residual activity [3] [%]	residual activity [4] [%]	residual activity [5] [%]	residual activity [6] [%]	residual activity [7] [%]	residual activity [8] [%]	residual activity [9] [%]	residual activity [10] [%]	residual activity [11] [%]	residual activity [12] [%]	residual activity [13] [%]	residual activity [14] [%]	residual activity [15] [%]	residual activity [16] [%]	residual activity [17] [%]	residual activity [18] [%]	residual activity [19] [%]	residual activity [20] [%]
CCc1nc(-c2ccc(OC)cc2)[nH]c1-c1ccncc1	105	100	112	100	113	107	108	104	107	–	–	–	–	–	–	–	–	–	–	–
C[S+]([O-])c1ccc(-c2nc(-c3ccc(F)cc3)c(-c3ccncc3)[nH]2)cc1 (stereo not given)	106	109	116	103	112	101	124	117	122	106	101	100	77	111	79	108	79	111	130	77
COc1ccc2c(c[n+](C)c3c4cc5c(cc4ccc23)OCO5)c1OC	97	92	–	71	132	82	81	93	82	92	94	–	87	–	93	99	90	65	82	89
COC(=O)[C@@]1(O)C[C@H]2O[C@]1(C)n1c3ccccc3c3c4c(c5c6ccccc6n2c5c31)C(=O)NC4	7	0	–	36	1	2	-1	23	3	-1	-5	5	3	16	2	10	3	3	49	8
